Results reported in paper PMC4336329 (PLoS ONE, 2015).
In all, about 310,000 compounds went through this assay and about 14,000 (4.5%) showed an effect of 50% or more. The effect is printed as a negative number. The sample holds strong results, similar compounds and a random draw of the others, so the mix is not that of the screen.

Each compound was assayed against human ether-à-go-go-related gene (hERG) potassium channel (human, UniProt Q12809) (assay: primary screen, population patch clamp on CHO cells stably expressing hERG; higher = less effect of the substance).
human ether-à-go-go-related gene (hERG) potassium channel, sequence (Q12809 whole entry, looked up): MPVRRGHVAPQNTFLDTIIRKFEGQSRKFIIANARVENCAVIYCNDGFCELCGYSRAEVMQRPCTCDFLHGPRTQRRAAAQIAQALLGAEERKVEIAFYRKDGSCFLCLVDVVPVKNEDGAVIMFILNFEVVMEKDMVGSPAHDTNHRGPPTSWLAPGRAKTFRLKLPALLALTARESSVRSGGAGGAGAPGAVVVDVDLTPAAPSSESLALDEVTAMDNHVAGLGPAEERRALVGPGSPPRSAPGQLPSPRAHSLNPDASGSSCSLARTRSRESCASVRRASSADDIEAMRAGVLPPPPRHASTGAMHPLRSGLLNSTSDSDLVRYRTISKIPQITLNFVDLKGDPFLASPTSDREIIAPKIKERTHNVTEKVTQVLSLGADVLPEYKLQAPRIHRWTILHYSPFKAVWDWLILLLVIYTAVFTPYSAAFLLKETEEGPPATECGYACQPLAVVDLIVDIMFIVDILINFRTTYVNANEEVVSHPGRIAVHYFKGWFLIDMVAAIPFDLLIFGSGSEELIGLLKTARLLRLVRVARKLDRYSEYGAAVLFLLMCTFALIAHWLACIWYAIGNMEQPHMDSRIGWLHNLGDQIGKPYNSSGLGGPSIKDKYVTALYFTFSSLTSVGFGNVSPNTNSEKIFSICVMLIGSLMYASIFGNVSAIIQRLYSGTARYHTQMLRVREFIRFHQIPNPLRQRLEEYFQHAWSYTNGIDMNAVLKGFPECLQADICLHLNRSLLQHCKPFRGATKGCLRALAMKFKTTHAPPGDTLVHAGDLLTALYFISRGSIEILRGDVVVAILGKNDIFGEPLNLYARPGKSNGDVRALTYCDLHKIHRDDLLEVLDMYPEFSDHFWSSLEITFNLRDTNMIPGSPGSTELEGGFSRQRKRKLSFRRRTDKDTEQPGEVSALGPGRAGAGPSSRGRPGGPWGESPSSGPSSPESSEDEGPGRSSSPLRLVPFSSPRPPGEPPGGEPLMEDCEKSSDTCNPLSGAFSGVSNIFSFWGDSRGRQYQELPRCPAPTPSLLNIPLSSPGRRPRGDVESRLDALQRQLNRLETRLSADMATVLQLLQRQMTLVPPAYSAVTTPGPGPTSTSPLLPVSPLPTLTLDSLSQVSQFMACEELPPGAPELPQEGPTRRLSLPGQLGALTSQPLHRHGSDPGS
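Note: peak tail current of the secondary pulse compared with the same well before compound.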

Structure (SMILES)	hERG current change (%, negative = inhibition) at 10uM
O=C(Cn1nc(C(F)F)cc1C1CC1)N1CCCC1	1.61%
CCOc1cccc(=O)c2c(C)n(C)c(C)c12	-4.1%
Cc1[nH]c2ccc(Br)cc2c(=O)c1CN1CCOCC1	-27.2%
COc1cc2c(cc1OC)CN(C(=O)c1cc(C3CC3)nn1-c1ccccc1)CC2	-56.2%
Cc1ccc(-n2[nH]c(C)c(/C=N/c3ccccn3)c2=O)cc1	2.58%
O=C1C=C(c2ccc3c(c2)OCO3)C[C@@H](c2ccc3c(c2)OCO3)C1	10.9%
COc1cc(S(=O)(=O)N(Cc2cccnc2)Cc2cccc(OC)c2OC)ccc1-n1cnnn1	-46.5%
O=C(c1ccccc1)c1c[nH]c(C(=O)NCCCn2ccnc2)c1	5.27%
CCOC(=O)N1CCN(C(=O)C(C)N(c2ccccc2)S(C)(=O)=O)CC1 (stereo not drawn)	25.1%
COc1ccc(NC(=O)C(=O)NNC(=O)COc2ccc(Cl)cc2)c(OC)c1	10.5%
Cc1cccc(NC(=S)N/N=C2\CC(C)(C)Oc3ccc(O)cc32)c1	8.34%
COC(=O)c1ccc2nc(C)c(C)nc2c1	15.8%
CCCCS(=O)(=O)Nc1ccc(Cc2ccncc2)cc1	-50.2%
CC1(C)CC(=O)C=C(C(=O)NC2CCCc3c2cnn3-c2cc(F)cc(F)c2)O1 (stereo not drawn)	-2.03%
COc1ccc(CCn2c(O)c(C=Nc3ccc(NC(C)=O)cc3)c(=O)[nH]c2=O)cc1OC	27.6%
Cc1ccc(-n2c(O)c(C=NCc3ccccn3)c3ccccc3c2=O)cc1C	-11.5%
O=S(=O)(NCC(c1cccnc1)N1CCN(c2ccccc2)CC1)c1cc(F)ccc1F (stereo not drawn)	-62.8%
CCOC(=O)c1oc2cc(O)c(CC)cc2c(=O)c1-c1cscn1	2.56%
O=C(Cn1cnc([N+](=O)[O-])n1)N/N=C/c1ccccc1O	14.4%
Cc1ccc(-c2nnc3c4ccccc4c(C)nn23)cc1S(=O)(=O)N1CCN(C)CC1	-6.7%
O=C(Nc1cnn(Cc2ccccc2)c1)c1cc2nc(-c3ccco3)cc(C(F)(F)F)n2n1	7.2%
CC(C)(C)C(=O)NC(Nc1cccc2cccnc12)C(Cl)(Cl)Cl (stereo not drawn)	-1.6%
O=C(COc1ccc(Cl)cc1Cl)N1CCN(c2ccccn2)CC1	-33.3%
COc1ccc(CC(=O)N2CCc3cc(OC)c(OC)cc3C2C)c(OC)c1 (stereo not drawn)	-6.22%

Structure (SMILES)	hERG current change (%, negative = inhibition) at 10uM
COC(=O)c1c(C(=O)OC)c(-c2ccc(Br)cc2)n2c1CS(=O)C2 (stereo not drawn)	-1.16%
Cn1c(=O)c2c(SCc3cccc(C(F)(F)F)c3)nc(-c3ccco3)nc2n(C)c1=O	-3.88%
CN1CCN(C(=O)Nc2ccc([N+](=O)[O-])cc2)CC1	-23.8%
COc1ccc(NC(=O)Cn2c(=O)oc3cc(S(=O)(=O)N4CCCC4)ccc32)c(OC)c1	7.38%
O=C(CCCN1C(=O)/C(=C/c2ccccc2Cl)SC1=S)NNC(=O)c1ccccc1Cl	29.8%
O=C(Nc1cccnc1)c1cc(-c2ccc(F)cc2)on1	10.9%
CCOC(=O)c1ccc(NC(=O)CSc2nnc(-c3cccs3)n2CC)cc1	5.69%
CCOc1ccc2c(CC)cc(=O)oc2c1OCC	-18.9%
CN(c1ccc(C(=O)NCc2cccnc2)cc1)S(=O)(=O)c1ccc(Cl)cc1	-15.8%
COc1ccc(CN2CCN(Cc3ccccc3)C(CCO)C2)cc1OC (stereo not drawn)	-30.7%
CN(C)C(=O)Cn1cnc2c(cnn2-c2ccc(F)cc2)c1=O	-2.06%
CN(CCOc1ccc(F)cc1)Cc1ccccc1.O=C(O)C(=O)O	-23.3%
CC(=O)N1CCN(C(=O)c2ccc(OC3CCN(CCc4ccccc4)CC3)cc2)CC1	15.6%
COc1ccc(CN2CCN(C(=O)c3ccc(F)cc3)CC2)c(OC)c1.O=C(O)C(=O)O	-44.3%
O=C(Nc1ccccc1N1CCCCC1)C1=COCCO1	-32.6%
CCOc1ccccc1/C=N/Nc1nc2c(N)ncnc2n1[C@H]1O[C@@H](CO)[C@H](O)[C@@H]1O	-9.61%
Cc1ccc(CSC2=Nc3ccccc3C3=NC(CCC(=O)NCc4ccco4)C(=O)N23)cc1 (stereo not drawn)	-68.8%
CCCCN(CCCC)CCCNC(=O)C1CC(c2cc(C(F)(F)F)cc(C(F)(F)F)c2)=NO1 (stereo not drawn)	3.86%
Oc1c(/C=C/C=C/C=Nc2ccccc2)sc(=S)n1Cc1ccccc1	-5.14%
O=C(CN1C(=O)c2ccc([N+](=O)[O-])cc2C1=O)NCc1ccco1	12.4%
CC(C(=O)OCC(=O)c1cccc([N+](=O)[O-])c1)N1C(=O)C2C3CCC(C3)C2C1=O (stereo not drawn)	2.55%
C/C(=N/N1CCN(Cc2ccccc2)CC1)c1ccc(Br)cc1	-19.9%
CCC(C)NC(=O)CSc1nc2c(sc3ccccc32)c(=O)n1CCCN1CCOCC1 (stereo not drawn)	-53.4%
CCOc1ccc(NC(=O)COC(=O)CNC(=O)c2ccc(-c3ccccc3)cc2)cc1	2.3%

Structure (SMILES)	hERG current change (%, negative = inhibition) at 10uM
COc1ccc(CC(=O)N/N=C(/C)CC(=O)N(C)c2ccccc2)cc1	9.63%
C=CCc1cc(Cl)ccc1OCCOCCNC(C)CC.O=C(O)C(=O)O (stereo not drawn)	-69.2%
O=[N+]([O-])c1cccc(/C=N/N2CCN(Cc3ccccc3)CC2)c1	-0.159%
CCCN1CCC(=O)N([C@H](CSc2ccccc2)Cc2ccccc2)CC1	-69.6%
O=S(=O)(NC1CCCCC1NS(=O)(=O)c1ccc(F)cc1)c1ccc(F)cc1 (stereo not drawn)	-5.29%
CC(C)C(=O)Nc1cccc(NC(=O)c2cccc(Br)c2)c1	-52.1%
Clc1ccc(CN2CCN(c3ncccn3)CC2)cc1	-4.03%
COc1nc(N/N=C/c2ccccc2F)nc(N2CCCCC2)n1	-15.6%
Cc1ccc(-c2nnc(NC3CCCCC3)c3ccccc23)cc1S(=O)(=O)N1CCN(C)CC1	-54.6%
CCCCn1c(SCC(=O)Nc2nnc(C)s2)nc2c1c(=O)n(C)c(=O)n2C	-12.4%
CCSc1nc2c(c(=O)[nH]1)C(C(C)C)C(C#N)=C(N)O2 (stereo not drawn)	5.71%
O=C(c1cccnc1)N1c2ccccc2Sc2ccccc21	-18.1%
CN1CCN(S(=O)(=O)c2ccc([N+](=O)[O-])cc2)CC1	-14.6%
Cc1cccn2c(=O)c(/C=C(\C#N)S(=O)(=O)c3ccccc3)c(N3CCN(C)CC3)nc12	-45.5%
CCOC(=O)CSc1nnc(-c2ccco2)n1-c1ccccc1	-27.6%
COc1ccc(OCC(=O)N(Cc2cccs2)C2CCS(=O)(=O)C2)cc1 (stereo not drawn)	-6.75%
CC1(C)C2C/C(=N\O)C(C)(/[N+]([O-])=C/c3cccc([N+](=O)[O-])c3)CC21 (stereo not drawn)	-10.7%
O=C1CCCN1CC(=O)N1CCCC(N2CCN(c3cccc(Cl)c3)CC2)C1 (stereo not drawn)	8.15%
Cc1cccc(NC(=O)COc2ccccc2C(=O)NC(C)c2ccccc2)c1 (stereo not drawn)	-8.56%
COc1ccc(C(=O)NC2CC2)cc1OC1CCN(Cc2ccc(F)c(F)c2)CC1	-75.2%
Cc1cc(S(=O)(=O)N2CCCC2)ccc1OCC(=O)NCc1ccccc1	-11.8%
CC(=O)Nc1ccc(S(=O)(=O)N2CCC(c3nnc(-c4ccc(C)cc4)o3)CC2)cc1	-51.1%
O=S(=O)(NCCCCCNS(=O)(=O)c1ccccc1)c1ccccc1	-2.98%
Nc1cc([N+](=O)[O-])ccc1O	6.95%

Structure (SMILES)	hERG current change (%, negative = inhibition) at 10uM
CCc1ccc(C(=O)N/N=C(\C)c2ccncc2)s1	-11.1%
O=C(COc1ccc(Br)cc1Cl)NC(=O)NC1CCCC1	-9.03%
CCCN(CC(=O)Nc1ccccc1C)C(=O)CC(NC(=O)c1ccccc1)c1ccccc1 (stereo not drawn)	-52.7%
O=C(CSc1ncnc2ccccc12)NCc1ccc2c(c1)OCO2	-16.9%
COc1ccc(C(=O)C[n+]2cn(C(F)F)c3ccccc32)c(F)c1.[Br-]	-4.45%
CN(C)C(CNC(=O)c1cc(S(=O)(=O)N(C)c2ccccc2)ccc1Cl)c1ccccc1 (stereo not drawn)	-39.6%
CC(C)(C)CN1CCN(Cc2cccnc2)CC1CCO (stereo not drawn)	13.6%
COc1ccccc1NC(=O)Cn1c(C)cc(=O)c2cccc(OC)c21	-33.3%
O=C(CC1NCCNC1=O)Nc1ccc(Oc2ccccc2)cc1 (stereo not drawn)	25.6%
COc1ccc(S(=O)(=O)NCc2ccccn2)cc1NC(=O)c1ccccc1	8.45%
COc1ccc(C(=O)N2CCc3cc(OC)c(OC)cc3C2c2ccc(OC)c(OC)c2)cc1OC (stereo not drawn)	1.43%
CN(Cc1ccon1)C(=O)CCc1nnc(Cc2ccc(-c3ccccc3)cc2)o1	-20%
COc1ccc(CCN(Cc2cccs2)S(=O)(=O)c2ccc(-n3cnnn3)c(OC)c2)cc1OC	10.4%
S=C(Nc1cccc(Cl)c1)N(CCCN1CCCC1)Cc1cccn1Cc1ccc(Cl)cc1	-22.7%
O=C(N/C(=C\c1ccc(Br)cc1)C(=O)N1CCCC1)c1ccccc1F	-71.8%
Cc1ccc(C(C)C)c(OCC(=O)NCC(c2cccs2)N2CCOCC2)c1 (stereo not drawn)	-48.1%
COc1ccc(-c2occ(C(=O)O)c2C(=O)O)cc1	-3.07%
Cc1cc(C)c2c(CN3CCN(CCO)CC3)cc(=O)oc2c1	-50.4%
O=C(CCNC(=O)c1ccccc1)NCCCc1ccccc1	6.54%
Cl.NS(=O)(=O)c1ccc(CCNCc2ccccc2OCc2ccc(F)cc2)cc1	-74.5%
COC(=O)c1sc(-c2ccc(Cl)cc2)cc1N	-37.1%
Cc1ccccc1OCCCC(=O)Nc1ccc2c(c1)OCO2	5.46%
Br.O=C(CN1C2=NCCCN2c2ccccc21)c1cccc(Br)c1	-71%
CCOC(=O)Cn1c(=N)n(CCOc2ccc(Br)cc2)c2ccccc21.Cl	-69.5%
